Sampled rows, rich in hits. Any-hit rate of the full collection: about 4.5%.
CSC inhib – cancer stem cell inhibition | cancer stem cell-like cells viability, luminescence | inhibition, % at 7.5 µM | hit rate 1.1% among 300,000; in the data active means inhibition above about 75%; tested in HMLE shEcad cells
697 NFkB inh – inhibitors of the PMA/ionomycin-induced NF-kB reporter in 697 B cells; inhibition, % at 4 µM; hit rate 0.33% among 330,000; 697 B-cell NF-kB luciferase reporter, 16 h; AID 435022; in the data active means inhibition above about 35%
Gli-Sufu antag – Gli-Sufu pathway antagonism; AID 588413; Sufu-KO-LIGHT fibroblasts, Gli luciferase reporter luminescence; hit rate 0.74% among 340,000; inhibition, % at 5 µM;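 active means inhibition above about 55%, limit read from the data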
Jurkat NFkB inh – lowers PMA/ionomycin-induced NF-kB signal in Jurkat cells; PMA/ionomycin-induced NF-kB luciferase reporter, luminescence; inhibition, % at 4 µM; hit rate 0.53% among 330,000; AID 435003; in the data active means inhibition above about 50%
Beta cell apopt – beta cell apoptosis inhibition; AID 435005; INS-1E cytokine-induced death, ATP luminescence, 48 h; percent of positive-control rescue, neutral wells zero; hit rate 0.8% among 300,000; protection from apoptosis, % (test concentration not listed);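 active means Every replicate reaches about 75%, or at least half do and their mean reaches it too, limit read from the data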;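 further: higher means more ATP so stronger rescue from cytokine killing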
Mdm2 MdmX PPI – inhibitors of human Mdm2/MdmX interaction | O15151+Q00987 | SaOS-2 split-luciferase Mdm2/MdmX complementation, luminescence | inhibition, % at 8 µM | hit rate 3% among 330,000;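 active means inhibition of at least 50% at 8 µM in the primary screen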
697 NFkB conf – lowers PMA/ionomycin-induced NF-kB signal in 697 B cells; shares compounds with 697 NFkB inh; 697 B-cell NF-kB luciferase, 16 h; inhibition, % at 4 µM; hit rate 35% among 2,000; in the data active means inhibition mostly above about 28%, no sharp cut-off; inactive means mostly below about 22%
Of the large screens only hits and unclear results are named; the others gave an inactive call (follow-up assays come after a bar, where shown).

COc1ccccc1NC(=S)N1CCNC(=O)C1CC(=O)Nc1cccc(C)c1 (centres undefined)	697 NFkB inh 38 | 697 NFkB conf inactive
COc1ccc(C(=O)N/N=C/c2ccc(OC)c(CN3CCCc4ccccc43)c2)cc1	697 NFkB inh 44.4 | 697 NFkB conf 28.9
COc1cc(OC)cc(-c2sc3ccc(OC)cc3c2C#CC(C)(C)O)c1	none
COc1ccc(C)cc1NC(=O)c1nnn(Cc2cccc(F)c2)c1N	none (no result: CSC inhib)
O=C(c1ccc(CS(=O)Cc2ccccc2Cl)o1)N1CCN(c2ccccn2)CC1 (centres undefined)	none
CCOc1ccc(-c2noc(CCC(=O)O)n2)cc1	697 NFkB inh 62 | 697 NFkB conf 49
Cc1csc(N/N=C/c2ccc([N+](=O)[O-])cc2)n1	none
COCCN(C(=O)COC(=O)C1(c2ccccc2)CC1)c1c(N)n(CC(C)C)c(=O)[nH]c1=O	none (no result: Beta cell apopt)
COc1cc(/C=C2/CC/C(=C/c3ccc(O)c(OC)c3)C2=O)ccc1O	697 NFkB inh 36.4 | 697 NFkB conf inactive
O=C1C2CCCCN2C(=O)N1CCCCN1CCN(c2cccc(Br)c2)CC1 (centres undefined)	none
COc1ccc(CN(CCN)C2CC(C)N(C)CC2C)cc1 (centres undefined)	none
O=c1/c(=C/c2ccccn2)sc2n1CN(c1ccccc1)CN=2	none
COc1ccc(C(=O)C(C)Sc2nnc(C3CC3)n2C2CC2)cc1 (centres undefined)	none
COc1ccc(NC(=O)CN(c2ccc(F)cc2)S(=O)(=O)c2ccccc2)c(OC)c1	none
Cc1cccnc1NC(=O)CNC(=O)c1cccs1	none
CC1CCN(CCCNC(=O)COc2cc(=O)n(C)c3ccccc23)CC1	697 NFkB inh 36.5 | 697 NFkB conf 22.8
Cc1cccc(-n2c(O)c(C=Nc3ccccc3-c3n[nH]c(=S)[nH]c3=O)c3ccccc3c2=O)n1	697 NFkB inh 38.1 | 697 NFkB conf inactive
CC(=O)c1ccc(NC(=O)C2=CC(c3cccs3)=NS(=O)(=O)N2C)cc1	none
COC(=O)c1c(-c2ccc(OC)cc2)sc2ccc(-c3ccc4c(c3)OCO4)cc12	none
Cc1noc(C)c1S(=O)(=O)N(C)C[C@H]1Oc2ccc(NC(=O)NC3CCCCC3)cc2C(=O)N([C@H](C)CO)C[C@@H]1C	none
COc1ccc(NC(=O)CN(C)C(=O)C2(c3ccccc3)CCCC2)cc1	697 NFkB inh 71 | 697 NFkB conf 72
COc1ccc(NC(=O)c2sc3nc(C)cc(C)c3c2N)cc1	none
O=C(O)COc1ccc(-c2nccc(-c3ccccn3)n2)cc1	697 NFkB inh 52 | 697 NFkB conf 56
CCN(CC(=O)Nc1ccc(NC(C)=O)cc1)C(=O)CCN1C(=O)C2CC=CCC2C1=O (centres undefined)	none (no result: CSC inhib, Beta cell apopt)
COc1cccc(CN2C(=O)CCC2(C)C(=O)NCCc2ccc(OC)c(OC)c2)c1 (centres undefined)	none
COc1cc(OC)cc(OC(=O)C2CCN(C(=O)c3ccc(Cl)cc3)CC2)c1	none
C/C(=C/CCC(C)(O)C1CC[C@@]2(C)[C@@H]3CC=C4[C@@H](CC[C@H](O[C@H]5O[C@@H](CO)[C@H](O)[C@@H](O)[C@@H]5O)C4(C)C)[C@]3(C)C(=O)C[C@]12C)CO[C@@H]1O[C@H](CO)[C@@H](O)[C@H](O)[C@H]1O (some centres undefined)	none (no result: CSC inhib)
O=C(c1ccc(Cl)cc1Cl)N1CCc2ccccc21	none
Cc1ccc(CNC(=O)C(=O)NCCCn2ccnc2)cc1	697 NFkB inh 38 | 697 NFkB conf inactive
O=C(CCCN1C(=O)/C(=C/c2ccccc2Cl)SC1=S)NNC(=O)c1ccc(Cl)cc1	697 NFkB inh 61 | 697 NFkB conf 52
COc1cccc(-c2nc(-c3ccc(C(=O)O)cc3)no2)c1	none | 697 NFkB conf inactive
NNC(=O)c1cccc(COc2ccc3c(c2)CCC3)c1	697 NFkB inh 56.2 (no result: Beta cell apopt) | 697 NFkB conf inactive
O=C(O)CCCCCn1c(SCc2cc(=O)n3ccccc3n2)nc2ccsc2c1=O	697 NFkB inh 36 | 697 NFkB conf inactive
CCCCN1CC(=O)N2[C@H](c3ccc(OC)cc3)[C@@H]3C(=O)N(CC)C(=O)[C@@H]3[C@]2(Cc2ccccc2)C1=O	none
O=C(O)CSc1nnc(-c2cccc(S(=O)(=O)N3CCOCC3)c2)n1-c1ccc(F)cc1	none
CC1(C)C2CCC(C2)C1(C)NC(=O)CNCC1CCCCC1 (centres undefined)	none
O=C(OCCc1ccccc1)c1cc(O)c(O)c(O)c1	none | 697 NFkB conf inactive
COc1ccc(OC)c(C2=Nn3c(nnc3C3CCCCC3)SC2)c1	none
COc1ccc(-c2cc(-c3ccc(C)cc3)n[nH]2)c(O)c1	none
COc1ccc(C2/C=C\CN(C(=O)c3ccccc3)CC(=O)N2Cc2ccc(F)cc2)cc1 (centres undefined)	none
COc1cc(-c2cc(=O)c3c(O)c(OC)c(OC)c(OC)c3o2)cc(OC)c1OC	697 NFkB inh 39 (no result: Beta cell apopt) | 697 NFkB conf 38
Cc1ccc(C(=O)CCNc2ccc(Br)cc2)o1	none
COc1cc(C(=O)Nc2ccc(C(=O)c3cccs3)cc2)cc(OC)c1OC	697 NFkB inh 36.5 | 697 NFkB conf inactive
N#CCCN(C(=S)Nc1ccc(S(=O)(=O)N2CCOCC2)cc1)c1ccccc1F	none (no result: CSC inhib, Beta cell apopt)
c1csc(-c2nc(-c3ccc(-c4ccon4)s3)no2)c1	none | 697 NFkB conf inactive
O=S(=O)(c1ccccc1)N(F)S(=O)(=O)c1ccccc1	none (no result: CSC inhib)
COCC1CCCN(Cc2cn(-c3ccccc3)nc2-c2ccc3c(c2)OCO3)C1 (centres undefined)	none (no result: CSC inhib)
O=C(N/N=C/c1sc(N2CCOCC2)nc1-c1ccccc1)c1ccccc1F	697 NFkB inh 40.0 | 697 NFkB conf inactive
Cc1cc(C(=O)NC2CCCN(Cc3ccc(Cl)cc3)C2)c(C)o1 (centres undefined)	none
NC(=S)N=Nc1c(O)n(Cc2ccc(F)cc2)c2ccccc12	none
ClCc1nnc(-c2ccccc2)o1	697 NFkB inh 35 | 697 NFkB conf 29
Cc1csc(NC(=O)CSc2nsc(SCC(=O)Nc3nc(C)cs3)c2C#N)n1	none
CC(OC(=O)c1cccc(N(C)C)c1)C(=O)N1CCc2ccccc2C1 (centres undefined)	none
O=[N+]([O-])c1ccccc1-c1nc(-c2ccc(Br)o2)no1	none
CCc1ccccc1NC(=O)CSc1nnc([C@@H]2CCCN2C(=O)OC(C)(C)C)o1	697 NFkB inh 35.7 | 697 NFkB conf inactive
COCCn1c(N)c(N(Cc2ccccc2)C(=O)COc2ccccc2F)c(=O)[nH]c1=O	none (no result: CSC inhib)
Cc1cc(Cl)c(S(=O)(=O)NC(C(=O)O)C(C)C)cc1OCC(=O)NC1CCCCC1 (centres undefined)	697 NFkB inh 37 | 697 NFkB conf inactive
Cc1ccccc1N1CC(=O)Nc2c(oc3nc(-c4ccccc4)cc(C)c23)C1=O	697 NFkB inh 38 | 697 NFkB conf inactive
Cc1nc2cc(-c3ccc(Cl)cc3)nn2c(C)c1CCC(=O)NC(C)c1ccc2c(c1)OCCO2 (centres undefined)	697 NFkB inh 37.0 | 697 NFkB conf 27.5
O=C(NCc1cccnc1)c1cccn2c(=O)c3sccc3nc12	697 NFkB inh 38 | 697 NFkB conf inactive
Cc1ccc(-c2nn3c(C)nnc3c3ccccc23)cc1S(=O)(=O)NCCN1CCOCC1	697 NFkB inh 53 | 697 NFkB conf 30
CCOc1ccc(NC(=O)C2CCCN(S(=O)(=O)c3c(C)noc3C)C2)cc1 (centres undefined)	none

Source: PubChem BioAssay (several laboratories)
